IL-1B inflam inh = inhibitors of inflammasome signaling (IL-1 beta secretion) | THP-1 LPS/ATP IL-1B secretion, AlphaLISA, 16 h; stronger effect = lower value | activity change, % at 57.5 µM | 4.7% of 360,000 active; in the data active means activity change below about -50%; inconclusive means mostly about -30% to -49%; further: on the % scale 0 is the no-effect control and ±100 the full control effect
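THP-1 cells pretreated 1 hr with compounds (up to 57.5 uM final), then stimulated with LPS (250 ng/mL final) plus ATP (1.25 mM final); secreted IL-1B measured by AlphaLISA after 16 hr, decreased signal indicating inhibition.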
DRD3 antagonist = blocks the human D3 dopamine receptor; P35462; D3R cells, DiscoveRx beta-arrestin luminescence, antagonist mode; stronger effect = lower value; max response, negative = inhibition, %; 2.5% of 360,000 active; AID 652054; in the data active means max response below about -50%; inconclusive means no clear call, values can overlap the other calls; further: on the % scale 0 is the no-effect control and ±100 the full control effect
Target sequence (P35462 whole entry, looked up): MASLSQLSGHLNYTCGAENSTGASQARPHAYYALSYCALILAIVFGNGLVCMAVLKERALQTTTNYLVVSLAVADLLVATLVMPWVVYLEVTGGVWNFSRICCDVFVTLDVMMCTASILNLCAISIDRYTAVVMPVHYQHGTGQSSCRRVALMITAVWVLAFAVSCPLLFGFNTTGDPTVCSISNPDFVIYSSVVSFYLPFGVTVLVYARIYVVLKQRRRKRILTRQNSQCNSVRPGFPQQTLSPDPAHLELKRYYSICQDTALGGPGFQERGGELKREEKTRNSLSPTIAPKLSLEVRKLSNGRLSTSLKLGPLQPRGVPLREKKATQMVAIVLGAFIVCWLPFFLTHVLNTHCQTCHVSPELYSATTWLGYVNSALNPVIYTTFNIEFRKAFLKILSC
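Cells plated overnight at 1500 cells/well, then exposed to library compounds with dopamine controls for 90 minutes at 37 degrees C. DiscoveRx reagent added for 30–60 minutes at room temperature; luminescence read, quantitative HTS format.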
DRD3 agonist = agonists of human D3 dopamine receptor; P35462; D3R DiscoveRx beta-arrestin cells, luminescence, 90 min; max activation, %; 0.58% of 410,000 active; AID 652048; in the data active means max activation above about 30%; further: 0% is about no effect
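Agonist-mode cell screen: cells plated at 1500/well and incubated overnight at 37 °C, then exposed to library compounds for 90 min at 37 °C. Detection reagent was added for 30–60 min at room temperature, and luminescence was read.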
ClpP mod = qHTS Assay for Activators of ClpP. purified B. subtilis ClpP, FRET peptide cleavage, 20 min. ATP-dependent Clp protease proteolytic subunit (Bacillus subtilis (strain 168)), P80244. Potency, µM (top dose mostly 57.5 µM), for the others: top-dose activity change, negative = active. 1.9% of 340,000 active; active means well fitted falling curve with a large enough effect; inconclusive means small, poorly fitted or top-dose-only effect; inactive means no such curve, though single readings can be large or run the other way; further: potency means the concentration at half of the fitted maximal effect; the source files actives as falling curves though it sought activators and does not explain the sign; nearly all actives have a fitted effect of over 65% in size
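ClpP 10 microg/mL final, pH 8 Tris/KCl buffer with BSA, glycerol, Tween-20; compound pinned in; FRET-FV substrate; RT 20 min; Ex320/Em430; ΔFRET vs ADEP 5.8 microM, DMSO, no enzyme.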
TDP1 cell CPT = growth inhibition of DT40 Tdp1-/-;hTDP1 cells with camptothecin (screen for TDP1 inhibitors) | AID 686979 | chicken DT40 Tdp1-/-;hTDP1 cells + 20 nM CPT, ATP luminescence, 48 h | Potency, µM (highest dose often 46.2 µM), inactives show at the highest dose activity change, negative = growth inhibition, most hits filed as inhibitors | 12% of 420,000 active; further: potency means the concentration at half of the fitted maximal effect; on the % scale 0 is the no-effect control and ±100 the full control effect; nearly all actives have a fitted effect of over 55% in size
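Cell growth measured by CellTiter-Glo luminescence after a minimum 48 h, 37 C compound exposure with 20 nM CPT in Tdp1-knockout DT40 cells stably expressing hTDP1, seeded 400/well; qHTS titration format.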
TDP1 cell noCPT = qHTS for Inhibitors of human tyrosyl-DNA phosphodiesterase 1 (TDP1): qHTS in cells in absence of CPT; Potency, µM (highest dose often 46.2 µM), without a hit: at the highest dose activity change, negative = growth inhibition, usual class: inhibitors; 15% of 420,000 active; DT40 Tdp1-/- hTDP1 cells, no CPT, ATP luminescence, 48 h; AID 686978, 2013; further: potency means the concentration at half of the fitted maximal effect; on the % scale 0 is the no-effect control and ±100 the full control effect; nearly all actives have a fitted effect of over 55% in size
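Cells were dispensed at 400 per well, compounds added by pin tool, plates incubated ≥48 hr at 37 °C, then CellTiter-Glo added for 30 min at room temperature before luminescence reading. Line: DT40 Tdp1-/- complemented with hTDP1; camptothecin omitted.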
* marks the source's active call; other numbers are inactive results. In the library only some 21% were active in any assay of this set; here they are far more common. Unless noted, the call rests on the fitted dose curve; in most records, active means well fitted inhibition curve with a large enough effect; inconclusive means small, poorly fitted or top-dose-only effect; inactive means flat fitted curve, though single readings scatter.

How did CCC(Oc1ccccc1)C(=O)Nc1ccc(O)c(-c2nc3cc(C)ccc3o2)c1 (stereo not drawn) do in these assays?
DRD3 agonist: -1; ClpP mod: -5%; TDP1 cell CPT: -28%; TDP1 cell noCPT: inconclusive

What do the screens show for `CCN(CC(=O)Nc1cccc(Br)c1)Cc1nc2ccccc2c(=O)[nH]1`?
IL-1B inflam inh: 9; DRD3 antagonist: 8; DRD3 agonist: 4; ClpP mod: -3%; TDP1 cell CPT: 5.2µM*; TDP1 cell noCPT: 4.6µM*

How did Cc1ccc(-c2nnc(SCc3nc4ccccc4[nH]3)n2Cc2ccco2)cc1 do in these assays?
IL-1B inflam inh: -11; DRD3 antagonist: 18; DRD3 agonist: -26; ClpP mod: -2%; TDP1 cell CPT: inconclusive; TDP1 cell noCPT: inconclusive

How did CC(=O)Nc1c2c(nn1-c1cccc(Cl)c1)CS(=O)(=O)C2 do in these assays?
IL-1B inflam inh: 16; DRD3 antagonist: 8; DRD3 agonist: -1; ClpP mod: 0%; TDP1 cell CPT: 1%; TDP1 cell noCPT: 14%

How did CCC(C)c1ccc(NC(=S)NCCn2cc(Cl)cn2)cc1 (stereo not drawn) do in these assays?
IL-1B inflam inh: inconclusive; DRD3 antagonist: -5; DRD3 agonist: 1; ClpP mod: 2%; TDP1 cell CPT: inconclusive; TDP1 cell noCPT: 21µM*

How did O=C(c1cc([N+](=O)[O-])ccc1Cl)N1c2ccccc2Sc2ccccc21 do in these assays?
IL-1B inflam inh: inconclusive; DRD3 antagonist: 12; DRD3 agonist: 16; ClpP mod: 0%; TDP1 cell CPT: inconclusive; TDP1 cell noCPT: 15µM*

What do the screens show for `CCOC(=O)N1CCN(c2ncc(C(F)(F)F)cc2Cl)CC1`?
IL-1B inflam inh: 0; DRD3 antagonist: -4; DRD3 agonist: 4; TDP1 cell CPT: inconclusive; TDP1 cell noCPT: inconclusive

How did O=C(c1ccncc1)N1CCC2(CC1)CN(c1ncccn1)C2 do in these assays?
TDP1 cell CPT: 4%; TDP1 cell noCPT: -9%

How did COc1ccc(CCNc2oc(COc3cccc(C)c3)nc2C#N)cc1OC do in these assays?
DRD3 agonist: -2; ClpP mod: -4%; TDP1 cell CPT: inconclusive; TDP1 cell noCPT: 23µM*

Results for CC(C)N(C)c1ncnc2c1ncn2[C@H]1CN(Cc2ccncc2)C[C@@H](CO)O1 ?
IL-1B inflam inh: 15; DRD3 antagonist: 23; DRD3 agonist: 1; ClpP mod: 1%; TDP1 cell CPT: 23µM*; TDP1 cell noCPT: 23µM*

Results for C[N+]1(CC2COC3(CCCCC3)O2)CCCC1 (stereo not drawn) ?
IL-1B inflam inh: 10; DRD3 antagonist: 10; DRD3 agonist: -15; ClpP mod: -2%; TDP1 cell CPT: -2%; TDP1 cell noCPT: 1%

What do the screens show for `O=C(CSc1n[nH]c(=O)[nH]c1=O)N/N=C/c1ccccc1O`?
IL-1B inflam inh: 11; DRD3 antagonist: 13; DRD3 agonist: 3; ClpP mod: -3%; TDP1 cell CPT: 13µM*; TDP1 cell noCPT: -3%

How did CCCCc1cc(=O)oc2cc(OCC(=O)N(CC)CC)ccc12 do in these assays?
IL-1B inflam inh: -10; DRD3 antagonist: 1; DRD3 agonist: 13; ClpP mod: 28µM*; TDP1 cell CPT: -14%; TDP1 cell noCPT: -5%

Results for O=C1Nc2ccccc2C1Cc1ccc(Br)cc1 (stereo not drawn) ?
DRD3 agonist: -2; ClpP mod: -2%; TDP1 cell CPT: inconclusive; TDP1 cell noCPT: inconclusive

High-throughput results from PubChem.
